Experimental data from PubChem BioAssay (NCATS).
Inconclusive results are not listed. The source made the active and inactive calls. Unless noted, the call rests on the fitted dose curve; in most records, active means well fitted curve in the direction sought with a large enough effect; inconclusive means small, poorly fitted or top-dose-only effect, or another doubt; inactive means no such curve, though single readings can be large; an effect the other way counts as inactive or inconclusive.

What was measured:
[1] = HEK-293 Cancer Cell Toxicity qHTS against the NCATS CANVASS Library (AID 1347355)
Procedure, shortened: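 1000 cells/well, 4 h pre-incubation 37 °C/5% CO2; 11-pnt titration; 72 h; CellTiter-Glo 15 min RT, luminescence.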

[2] = tested on: NAD(P)H diaphorase (Clostridium kluyveri); assay: Diaphorse counterscreen qHTS: Assay Interference Panel against the NCATS CANVASS Library (AID 1347362)
Procedure, shortened: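 Clostridium kluyveri diaphorase in PBS + 0.01% Tween-20 preincubated 15 min with compounds. Resazurin and NADH then added for 5 min at room temperature in the dark; resorufin fluorescence read (ex 525, em 598).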

[3] = KB-3-1 Cancer Cell Toxicity qHTS against the NCATS CANVASS Library (AID 1347366)
Procedure, shortened: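 KB-3-1 cells (500/well) in DMEM with 10% FBS were exposed to compounds for 72 h at 37C. Viability was read by CellTiter-Glo luminescence.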

[4] = qHTS for Hypoxia signaling pathway (HIF-1) antagonists against the NCATS CANVASS Library (AID 1347374)
Procedure, shortened: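 Beta-lactamase reporter under HRE control in ME-180 cells; CoCl2 stimulus (60 uM solution as added), compounds 11-pt qHTS, 17 h 37C. CCF4 dye 2 h RT, 460/530 nm emission. CellTiter-Glo viability in same wells.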

[5] = qHTS for H2AX Agonists against the NCATS CANVASS Library (AID 1347378)
Procedure, shortened: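 CHO-K1 cells (1000/well, overnight at 37C) exposed to compounds at several concentrations for 3 hr at 37C, 0.76% DMSO final. Lysates read by TR-FRET (phospho-H2AX S139 Eu-cryptate antibody / H2AX-d2 antibody) after 24 hr at room temperature; 665/615 nm ratio.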

[6] = qHTS assay for small molecule disruptors of mitochondrial membrane potential screened against the NCATS CANVASS Library (AID 1347389)
Procedure, shortened: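 Red/green fluorescence ratio read-out: J-aggregates ex 540/em 590 nm, monomers ex 490/em 535 nm. HepG2, 1 hr compound treatment, then 30 min Mito-MPS dye at 37C. 11-pt qHTS concentration series.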

[7] = qHTS for inhibitors of Wild type Zika virus screened against the NCATS CANVASS Library (AID 1347396)
Procedure, shortened: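 Using ATP-based luminescence (CellTiter Glo), this screen scores rescue of Vero 766 cells from wild-type Zika killing at 72 h post-infection. Compounds are tested in a concentration series.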

[8] = Viability qHTS for inhibitors of the SERCaMP assay screened against the NCATS CANVASS Library (AID 1347400)
Procedure, shortened: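 CellTiter-Glo luminescence readout after 48 h compound exposure (11-pnt qHTS series) of SH-SY5Y-GLuc SERCaMP MJH297 cells seeded at 1000 cells/well; bortezomib positive control.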

[9] = qHTS for inhibitors of Rabies Virus screened against the NCATS CANVASS Library (AID 1347402; calls by dose curve)
[10] = biological target: Nuclear receptor subfamily 1 group I member 3 (Homo sapiens) (UniProt Q14994); assay: qHTS for Constitutive Androstane Receptor (CAR) Antagonist screened against the NCATS CANVASS Library (AID 1347372)
Chain of Nuclear receptor subfamily 1 group I member 3 (Homo sapiens) (Q14994 whole entry, looked up): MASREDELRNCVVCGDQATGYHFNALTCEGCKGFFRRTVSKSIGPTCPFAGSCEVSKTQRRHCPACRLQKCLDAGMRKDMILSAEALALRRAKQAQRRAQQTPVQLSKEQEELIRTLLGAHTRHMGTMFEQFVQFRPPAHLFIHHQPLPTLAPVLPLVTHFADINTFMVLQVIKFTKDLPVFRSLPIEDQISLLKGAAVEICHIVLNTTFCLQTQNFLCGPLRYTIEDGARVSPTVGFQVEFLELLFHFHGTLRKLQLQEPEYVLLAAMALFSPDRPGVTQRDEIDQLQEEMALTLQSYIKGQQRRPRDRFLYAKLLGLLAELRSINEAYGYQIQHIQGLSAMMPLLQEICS
Procedure, shortened: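 Luminescence readout (ONE-Glo, 30 min RT) of CYP2B6-2.2kb reporter in HepG2-hCAR cells after 24hr, 37C treatment with compound against 50 nM CITCO; CellTiter-Fluor viability read beforehand.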

[11] = biological target: Glutathione peroxidase 1 (Homo sapiens) (UniProt P07203); assay: Primary qHTS Assay for Inhibitors of Recombinant Selenoprotein Glutathione Peroxidase 1 (GPX1) (AID 1845191)
Chain of Glutathione peroxidase 1 (Homo sapiens) (P07203 whole entry, looked up): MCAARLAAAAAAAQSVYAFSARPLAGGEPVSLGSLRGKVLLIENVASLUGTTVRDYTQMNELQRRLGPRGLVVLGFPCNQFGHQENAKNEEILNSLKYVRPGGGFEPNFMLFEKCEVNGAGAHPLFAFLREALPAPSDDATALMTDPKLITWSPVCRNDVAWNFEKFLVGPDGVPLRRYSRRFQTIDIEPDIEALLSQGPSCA
Procedure, shortened: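 GR-coupled readout: NADPH consumption tracked by fluorescence, ex 340/em 450 nm, at t=0 and after 15 min at RT. Final mix 10 nM GPX1, 1 mM GSH, 0.5 mM CHP, 0.5 mM NADPH, 100 nM GR, 0.01% BSA, following 30 min enzyme–compound preincubation.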

[12] = biological target: Phospholipid hydroperoxide glutathione peroxidase GPX4 (Homo sapiens) (UniProt P36969); assay: Primary qHTS Assay for Inhibitors of Recombinant Selenoprotein Glutathione Peroxidase 4 (GPX4) (AID 1845192)
Chain of Phospholipid hydroperoxide glutathione peroxidase GPX4 (Homo sapiens) (P36969 whole entry, looked up): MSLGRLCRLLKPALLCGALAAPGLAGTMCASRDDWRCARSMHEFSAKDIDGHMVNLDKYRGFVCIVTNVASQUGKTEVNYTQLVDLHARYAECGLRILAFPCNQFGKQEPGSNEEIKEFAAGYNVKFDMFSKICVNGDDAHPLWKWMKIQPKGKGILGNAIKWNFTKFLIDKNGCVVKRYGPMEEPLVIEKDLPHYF
Procedure, shortened: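 Steps: GPX4 plus compound, 30 min RT; add GR/GSH/NADPH master mix; start with cumene hydroperoxide; read 340/450 nm fluorescence at 0 and 15 min. Finals were 200 nM GPX4, 1 mM GSH, 0.5 mM CHP, 0.5 mM NADPH, 100 nM GR.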

CC[C@@H]1CN2CCC3(Nc4cccc(OC)c4C3=O)[C@@H]2C[C@@H]1/C(=C\OC)C(=O)OC (stereo partly drawn)
inactive: Potency [1] | Potency [2] | Potency [3] | Potency [4] | Potency [5] | Potency [6] | Potency [7] | Potency [8] | outcome [9]

CC[C@H]1CN2CCc3c([nH]c4cccc(OC)c34)[C@@H]2C[C@@H]1/C(=C\OC)C(=O)OC
inactive: Potency [2] | Potency [3] | Potency [10] | Potency [4] | Potency [5] | Potency [7] | Potency [8]
active: Potency [1] 23.5 µM

C/C=C1/CN2CC[C@]34C(=C(C(=O)OC)[C@H]1C[C@H]23)Nc1ccccc14
inactive: Potency [1] | Potency [2] | Potency [3] | Potency [4] | Potency [5] | Potency [6] | Potency [7] | outcome [9]

C/C(=C\[C@H](C)C(=O)C[C@H](O)CC1CC(=O)NC(=O)C1)[C@@H]1OC(=O)/C=C/CC/C=C/C=C/[C@@H]1C
inactive: Potency [6] | Potency [7]
active: Potency [1] 0.148 µM | Potency [3] 1.48 µM | Potency [10] 0.741 µM | Potency [4] 0.0375 µM | Potency [8] 0.538 µM

C=CC(C)(C)[C@@]12C[C@H]3C(=O)N/C(=C/c4cnc[nH]4)C(=O)N3[C@@H]1Nc1ccccc12
active: Potency [10] 20.9 µM
inactive: Potency [2] | Potency [3] | Potency [4] | Potency [5] | Potency [6] | Potency [7] | Potency [8] | outcome [9]

CO[C@H]1[C@H](O[C@H]2CC[C@]3(C=O)[C@H]4CC[C@]5(C)[C@@H](C6=CC(=O)OC6)CC[C@]5(O)[C@@H]4CC[C@]3(O)C2)O[C@H](C)[C@H](O)[C@@H]1OC
active: Potency [1] 0.105 µM | Potency [3] 0.235 µM | Potency [10] 0.295 µM | Potency [4] 0.0838 µM | Potency [8] 0.303 µM
inactive: Potency [2] | Potency [5] | Potency [6] | Potency [7]

C[N+](C)(C)CCc1c[nH]c2ccccc12
inactive: Potency [1] | Potency [2] | Potency [3] | Potency [10] | Potency [4] | Potency [5] | Potency [6] | Potency [7] | Potency [8] | outcome [9]

C=C[C@H]1CN2CCc3c([nH]c4cccc(OC)c34)[C@@H]2C[C@@H]1/C(=C\OC)C(=O)OC
active: Potency [1] 18.7 µM
inactive: Potency [2] | Potency [10] | Potency [4] | Potency [5] | Potency [7] | Potency [8]

C[C@]12CC(O)C3[C@@H](CCC4C[C@@H](O)CC[C@@]43CO)[C@@]1(O)CC[C@@H]2C1=CC(=O)OC1 (stereo partly drawn)
inactive: Potency [2] | Potency [5] | Potency [6] | Potency [7]
active: Potency [1] 13.2 µM | Potency [3] 26.4 µM | Potency [10] 10.5 µM | Potency [4] 9.41 µM | Potency [8] 13.5 µM

CC1(C)CC[C@]2(NC(=O)C(C)(F)F)CC[C@]3(C)[C@H](C(=O)C=C4[C@@]5(C)C=C(C#N)C(=O)C(C)(C)[C@@H]5CC[C@]43C)[C@@H]2C1
inactive: Potency [11] | Potency [12]

Cn1c(/C=C/CO)c(CO)c2c1C(=O)C=C(N1CC1)C2=O
inactive: Potency [11] | Potency [12]

Cc1[nH]ncc1-c1cc2nc([C@@H]3CC4CCN3CC4)[nH]c(=O)c2s1
inactive: Potency [11] | Potency [12]

COC(=O)[C@@]12OC[C@]34[C@H]([C@@H](O)[C@@H]1O)[C@@]1(C)CC(=O)C(O)=C(C)[C@@H]1C[C@H]3OC(=O)[C@H](OC(=O)/C=C(\C)C(C)C)[C@@H]24
inactive: Potency [11] | Potency [12]

COc1cc2cc(c1Cl)N(C)C(=O)C[C@H](OC(=O)C(C)C)[C@]1(C)O[C@@H]1[C@H](C)[C@@H]1C[C@@](O)(NC(=O)O1)[C@H](OC)/C=C/C=C(\C)C2
inactive: Potency [11] | Potency [12]

N#CC(O[C@@H]1O[C@H](CO[C@@H]2O[C@H](CO)[C@@H](O)[C@H](O)[C@H]2O)[C@@H](O)[C@H](O)[C@H]1O)c1ccccc1 (stereo partly drawn)
inactive: Potency [11] | Potency [12]

COc1cc(C)[nH]c(=O)c1CNC(=O)c1c(C)n([C@H](C)C2CCN(CC(F)(F)F)CC2)c2ccccc12
inactive: Potency [11] | Potency [12]

CCCCCCC(C)(C)c1cc(O)c2c(c1)OC(C)(C)C1CC=C(CO)C[C@H]21 (stereo partly drawn)
inactive: Potency [11] | Potency [12]

CC(=O)O[C@H]1c2ccccc2-c2c3c(cc4c2[C@@H]1N(C(C)=O)CC4)OCO3
inactive: outcome [9]

CO/C1=C/C(C)=C\[C@@H](C)[C@@H](O)[C@@H](C)C/C(C)=C\C=C/[C@H](OC)[C@@H]([C@@H](C)[C@@H](O)[C@H](C)[C@@]2(O)C[C@@H](O)[C@H](C)[C@@H](C(C)C)O2)OC1=O
inactive: Potency [11] | Potency [12]

O=C1CC(c2ccc(O)cc2)Oc2cc(O)ccc21 (stereo not drawn)
inactive: outcome [9]

COC(=O)[C@@]12Oc3cccc(O)c3C(O)=C1C(=O)C[C@H](C)[C@H]2O
inactive: outcome [9]

CC(N[C@H]1C[C@@H]1c1ccccc1)c1ccc2c(c1)OCCO2 (stereo partly drawn)
inactive: Potency [11]

O=C1CC(c2ccc(O)cc2)Oc2cc(O)cc(O)c21 (stereo not drawn)
inactive: outcome [9]

CC(=O)O[C@@]12CO[C@@H]1C[C@H](O)[C@@]1(C)C(=O)[C@H](O)C3=C(C)[C@@H](O)C[C@@](O)([C@@H](OC(=O)c4ccccc4)[C@H]21)C3(C)C
inactive: Potency [11] | Potency [12]

COc1ccc([C@@H]2c3cc4c(cc3C[C@H](C)C2C)OCO4)cc1OC (stereo partly drawn)
inactive: outcome [9]

COC(=O)[C@]12CCC(C)(C)C[C@H]1[C@H]1C(=O)C=C3[C@@]4(C)C=C(C#N)C(=O)C(C)(C)[C@@H]4CC[C@@]3(C)[C@]1(C)CC2
inactive: Potency [11] | Potency [12]

Cc1c(N)nc([C@H](CC(N)=O)NC[C@@H](N)C(N)=O)nc1C(=O)N[C@H](C(=O)N[C@@H](C)[C@H](O)[C@@H](C)C(=O)N[C@@H](C(=O)NCCc1nc(-c2nc(C(=O)NCCC[S+](C)C)cs2)cs1)[C@@H](C)O)C(O[C@H]1O[C@H](CO)[C@H](O)[C@@H](O)[C@H]1O[C@H]1O[C@H](CO)[C@@H](O)[C@H](OC(N)=O)[C@@H]1O)c1cnc[nH]1 (stereo partly drawn)
inactive: Potency [11] | Potency [12]

COC12C(COC(N)=O)C3=C(C(=O)C(C)=C(N)C3=O)N1CC1C2N1C (stereo not drawn)
inactive: Potency [11] | Potency [12]

CC(C)(NC(=O)O[C@@H]1CN2CCC1CC2)c1csc(-c2ccc(F)cc2)n1
inactive: Potency [11] | Potency [12]

COc1ccc([C@@H]2c3cc(OC)c(OC)cc3C(=O)[C@H](C)C2C)cc1OC (stereo partly drawn)
inactive: activity change, negative = inhibition [9] -3.53% [at 9.14 µM]

O=C(CBr)N1CC([N+](=O)[O-])([N+](=O)[O-])C1
inactive: Potency [11] | Potency [12]
